# Screening results (PubChem BioAssay)
# Shown are actives, neighbours in structure and some others; about 0.93% of the full set was active somewhere.
# RPL19A-GFP yeast – yeast TOR pathway RPL19A-GFP modulation; S. cerevisiae RPL19A-GFP strain, flow cytometry, 3 h; hits give low values; percent response vs DMSO, % at 10 µM; 0.3% of 330,000 active;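 active = percent response vs DMSO below 50%; inconclusive = fewer than 70 events counted for the yeast strain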;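 note: median channel GFP fluorescence of the barcoded RPL19A-GFP strain; lower means less RPL19A-GFP as with rapamycin TOR inhibition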
# MEP2-GFP yeast – yeast TOR pathway MEP2-GFP modulation | S. cerevisiae MEP2-GFP strain, flow cytometry GFP, 3 h; 100% = DMSO control level | GFP response vs DMSO, % at 10 µM | 0.51% of 330,000 active;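 active = GFP response versus DMSO above a set limit, roughly screen mean plus 3 SD, cut at about 180% in these data; inconclusive = fewer than 70 cells counted for a yeast strain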;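 note: median GFP fluorescence of the barcode-gated MEP2-GFP cells per well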
# AGP1 TOR yeast – yeast TOR pathway AGP1-GFP modulation; S. cerevisiae AGP1-GFP multiplex flow cytometry, 3 h; GFP as percent of DMSO wells; GFP response vs DMSO, % at 10 µM; 0.02% of 320,000 active; AID 2066;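 active = GFP response relative to DMSO above a set limit, near screen average plus 3 SD, cut at about 150% in these data; inconclusive = fewer than 70 cells counted for the yeast strain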;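 note: median GFP channel fluorescence of the gated AGP1 strain per well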
# LAP4 TOR yeast – alters LAP4-GFP fluorescence in TOR pathway yeast screen; S. cerevisiae LAP4-GFP multiplex, flow cytometry GFP, 3 h; median GFP as percent of DMSO wells; GFP response vs DMSO, % at 10 µM; 0.34% of 320,000 active;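 active = GFP response vs DMSO above a set limit, about the screen mean plus 3 SD, cut at about 150% in these data; inconclusive = under 70 cell events counted for the yeast strain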
# CIT2-GFP yeast – modulators of TOR pathway CIT2-GFP in S. cerevisiae | S. cerevisiae CIT2-GFP strain, flow cytometry, 3 h; 100 means same as DMSO wells | GFP response vs DMSO, % at 10 µM | AID 2029 | 0.065% of 320,000 active;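 active = GFP response relative to DMSO above a set limit, near the screen mean plus 3 SD, cut at about 150% in these data; inconclusive = Fewer than 70 cells measured for a yeast strain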;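 note: ratio of well median GFP fluorescence to mean of DMSO wells on the plate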
# Hits are given with their value; n = inactive; u = inconclusive; x = no result shown; + = active, no number; [ ] = remark or other dose.
SMILES,RPL19A-GFP yeast,MEP2-GFP yeast,AGP1 TOR yeast,LAP4 TOR yeast,CIT2-GFP yeast
Cn1cccc1C(=O)C(=O)Nc1ccc(F)c(F)c1,47.1[may fluoresce violet],n,u,n,u
COC(=O)C1=C(N)Oc2cc(C)n(CC3CCCO3)c(=O)c2C1c1ccccc1OC (stereo not drawn),n,247[may fluoresce violet],u,n,u
O=C(O)c1ccc(N/N=C/C(Br)=C/c2ccccc2)cc1,n,n,n,161,n
O=C(Cc1cccs1)NNC(=S)NCc1ccc(Cl)cc1,n,n,n,n,n
CC1(CCc2ccccc2)NC(=O)N(CC(=O)Nc2c(F)cccc2F)C1=O (stereo not drawn),n,n,n,n,n
Cc1cccc(NC(=O)CN(CC2CCCO2)C(=O)c2oc3ccccc3c2C)c1C (stereo not drawn),n,n,n,n,n
CN(C)/C=C/C(=O)/C=C/c1cn(-c2ncc(C(F)(F)F)cc2Cl)c2ccccc12,41[may fluoresce violet],232[may fluoresce violet],u,n,u
CC1CCCN(S(=O)(=O)c2ccc(NC(=O)CNC3CCCC3)cc2)C1 (stereo not drawn),n,315.1[may fluoresce violet],n,n,u
Cc1ccc(S(N)(=O)=O)cc1NC(=O)C(c1ccccc1)c1ccccc1,n,n,n,n,n
COc1cc2nc(/C=C/c3cc(OC)c(OC)c(OC)c3)sc2cc1SC,17.8[may fluoresce violet],227.5[may fluoresce violet],u,n,u
N=c1oc2cc(O)ccc2cc1C(=O)Nc1ccc(Cl)cc1,38[may fluoresce violet],227[may fluoresce violet],u,n,u
Cc1cc(/C=C2/SC(=S)N(c3ccc([N+](=O)[O-])cc3)C2=O)c(C)n1-c1cccnc1,n,n,n,n,n
CCn1cc(C(=O)NCCCN2CCN(C)CC2)c(=O)c2cc(S(=O)(=O)N3CCc4ccccc4C3)ccc21,n,n,n,n,n
Cc1ccc(C)c(-n2c(Cc3cc(=O)[nH]c(=O)[nH]3)nnc2SCC(=O)NCc2ccco2)c1,n,n,n,n,n
CC(=O)Nc1cccc(NC(=O)CSc2nc(C3CC3)nc3ccccc23)c1,n,n,n,n,n
COc1cccc(NS(=O)(=O)NC(=O)c2cn(C)c3ccccc23)c1,n,n,n,n,n
CC1=C(C#N)c2nc(N)c(C#N)c(C)c2/C1=C\c1ccc(C)cc1,n,n,n,175,n
Cc1cc(C)c2sc(NC(=O)C3=COCCO3)nc2c1,n,n,n,165.5,n
COC(=O)c1ccc(/C=N/OCC(=O)NCCc2ccc(OC)c(OC)c2)cc1,n,305.9,n,n,n
N/C(=N\OC(=O)c1ccc(Cl)cc1)c1ccc(Cl)cc1,n,n,n,n,n
O=[N+]([O-])c1ccc(O)c2cccnc12,n,n,n,n,n
COc1ccc(N(C(=O)c2snc(C(N)=O)c2N)C(C(=O)NC2CCCC2)c2cc(OC)ccc2OC)cc1 (stereo not drawn),n,236[may fluoresce violet],n,n,u
Cc1ccccc1NC(=O)CCCNC(=O)c1ccc(Cl)cc1,27[may fluoresce violet],u,u,u,u
Nc1ccc2nc(-c3cccc(-c4nc5ccc(N)cc5[nH]4)n3)[nH]c2c1,n,+[may fluoresce violet],n,n,u
CCOc1cccc(/C=C2\NC(=S)N(c3ccccc3)C2=O)c1O,18[may fluoresce violet],424[may fluoresce violet],u,n,u
SMILES,RPL19A-GFP yeast,MEP2-GFP yeast,AGP1 TOR yeast,LAP4 TOR yeast,CIT2-GFP yeast
CCOC(=O)C1CCCN(C(=O)c2ccc(-c3ccc([N+](=O)[O-])cc3)o2)C1 (stereo not drawn),n,n,n,169,n
O=C(O)CCC(=O)NNC(=O)CCC1CCCCC1,n,n,n,n,n
CC(C)(C)c1ccc2c(c1)C(=O)c1ccccc1C2=O,n,n,n,n,n
Cc1ccc(NC(=O)COc2ccc(Br)cc2C)cc1,n,243,n,n,n
COc1ccccc1/C=C(/NC(=O)c1ccccc1)C(=O)NCCN1CCOCC1,44[may fluoresce violet],261[may fluoresce violet],u,n,u
COc1ccc(CN2CCNC(=O)C2CC(=O)NCCCn2cccn2)c(OC)c1 (stereo not drawn),n,n,n,n,n
COc1cc(NC(=O)c2c(OC)cccc2OC)ccc1NC(=O)c1cc2ccccc2o1,n,n,n,n,n
O=C(O)c1cc(N2C(=O)C3C4C=CC(C4)C3C2=O)ccc1N1CCOCC1 (stereo not drawn),n,n,n,n,n
COc1ccc(-c2[nH]ncc2CN(CCO)Cc2cccs2)c(F)c1,n,198,n,n,n
O=C(O)CCC(=O)OCC1CCCCC1,n,n,n,172,n
CC(C)(C)c1ccc(O)c(O)c1,n,n,n,n,n
O=C(CNC1CCCCC1)Nc1ccc(S(=O)(=O)N2CCCCC2)cc1,n,n,n,n,n
